Test results from PubChem BioAssay (Tox21).
Inconclusive results are not listed. Calls of active or inactive are those of the source. Unless noted, calls come from the whole dose curve; as a rule, active = well fitted curve in the direction sought with a large enough effect in the repeat runs; inconclusive = weak or mixed curves; inactive = no such curve, though single readings can be large; an effect the other way counts as inactive or inconclusive.

Legend:
[1] = qHTS assay to identify small molecule antagonists of the retinoid-related orphan receptor gamma (ROR-gamma) signaling pathway - cell viability counter screen (AID 1159520); note: nearly all actives have a fitted effect of over 50% in size; note: potency is the fitted concentration of half-maximal effect
Summary of the method: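 Tet-on ROR gamma CHO cells (1,000/well) were plated 4 hr, given compounds in DMSO for 2 hr at 37 C, then induced with 1 uM final doxycycline for 16 hr. Viability was read as ATP by CellTiter-Glo luminescence after 30 min.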

[2] = target: Nuclear receptor ROR-gamma (Homo sapiens) (UniProt P51449); experiment: qHTS assay to identify small molecule antagonists of the retinoid-related orphan receptor gamma (ROR-gamma) signaling pathway (AID 1159521; note: nearly all actives have a fitted effect of over 50% in size; note: potency is the fitted concentration of half-maximal effect)
Summary of the method: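 CHO cells expressing RORγ under a TET-on promoter, luciferase under RORE control. Dox 1 uM final, 16 h; compounds added 2 h prior. Luminescence decrease measured.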

[3] = qHTS assay to identify small molecule agonists of the AP-1 signaling pathway (AID 1159526; calls by dose curve; note: % is set by controls: 0 for no effect and ±100 for the full control effect)
[4] = target: Retinoic acid receptor RXR-alpha (Homo sapiens) (UniProt P19793); experiment: qHTS assay to identify small molecule agonists of the RXR signaling pathway (AID 1159527; calls by dose curve; note: nearly all actives have a fitted effect of over 35% in size; note: potency is the fitted concentration of half-maximal effect)
Chain of Retinoic acid receptor RXR-alpha (Homo sapiens) (P19793 whole entry, looked up): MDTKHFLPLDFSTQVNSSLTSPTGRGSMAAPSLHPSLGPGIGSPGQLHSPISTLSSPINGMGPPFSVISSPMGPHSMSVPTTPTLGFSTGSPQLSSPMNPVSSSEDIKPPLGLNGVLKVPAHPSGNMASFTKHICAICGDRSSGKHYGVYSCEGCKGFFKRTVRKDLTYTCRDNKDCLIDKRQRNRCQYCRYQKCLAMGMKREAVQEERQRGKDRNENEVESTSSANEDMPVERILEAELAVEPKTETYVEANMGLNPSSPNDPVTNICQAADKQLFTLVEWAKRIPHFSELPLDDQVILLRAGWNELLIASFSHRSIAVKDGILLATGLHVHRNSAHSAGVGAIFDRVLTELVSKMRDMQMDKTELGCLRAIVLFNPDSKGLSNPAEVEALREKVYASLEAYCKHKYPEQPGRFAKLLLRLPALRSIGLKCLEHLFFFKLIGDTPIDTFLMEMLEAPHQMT
Summary of the method: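 Beta-lactamase reporter assay, agonist format. Engineered HEK 293T line, charcoal-stripped FBS at 2%, overnight (16 hr) exposure, fluorescence at 460 and 530 nm after 405 nm excitation.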

[5] = qHTS assay to identify small molecule agonists of the RXR signaling pathway - cell viability counter screen (AID 1159529); note: nearly all actives have a fitted effect of over 50% in size; note: potency is the fitted concentration of half-maximal effect
Summary of the method: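 Same-well viability check after the LiveBLAzer FRET read: CellTiter-Glo added, luminescence measured after 30 min at room temperature. Reporter HEK 293T cells had been treated with compounds for 16 hr following a 5 hr preincubation.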

[6] = qHTS assay to identify small molecule antagonists of the retinoid acid receptor (RAR) signaling pathway - cell viability counter screen (AID 1159551); note: % is set by controls: 0 for no effect and ±100 for the full control effect; nearly all actives have a fitted effect of over 35% in size
Summary of the method: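 C3RL4 RARE-luciferase line; cpds + retinol 1 uM final, 6 h, 37 C/5% CO2; CellTiter-Glo ATP luminescence, 30 min RT.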

[7] = qHTS assay to identify small molecule agonists of the peroxisome proliferator-activated receptor delta (PPARd) signaling pathway - cell viability counter screen (AID 743211); note: nearly all actives have a fitted effect of over 55% in size; note: potency is the fitted concentration of half-maximal effect
Summary of the method: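 Luminescent ATP viability assay (CellTiter-Glo, 30 min RT) in UAS-bla HEK293H cells carrying the PPAR delta reporter construct, 3000 cells/well, after a 17 h compound treatment at 37 C.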

[8] = target: Peroxisome proliferator-activated receptor delta (Homo sapiens) (UniProt Q03181); experiment: qHTS assay to identify small molecule agonists of the peroxisome proliferator-activated receptor delta (PPARd) signaling pathway (AID 743212; calls by dose curve; note: % is set by controls: 0 for no effect and ±100 for the full control effect)
Chain of Peroxisome proliferator-activated receptor delta (Homo sapiens) (Q03181 whole entry, looked up): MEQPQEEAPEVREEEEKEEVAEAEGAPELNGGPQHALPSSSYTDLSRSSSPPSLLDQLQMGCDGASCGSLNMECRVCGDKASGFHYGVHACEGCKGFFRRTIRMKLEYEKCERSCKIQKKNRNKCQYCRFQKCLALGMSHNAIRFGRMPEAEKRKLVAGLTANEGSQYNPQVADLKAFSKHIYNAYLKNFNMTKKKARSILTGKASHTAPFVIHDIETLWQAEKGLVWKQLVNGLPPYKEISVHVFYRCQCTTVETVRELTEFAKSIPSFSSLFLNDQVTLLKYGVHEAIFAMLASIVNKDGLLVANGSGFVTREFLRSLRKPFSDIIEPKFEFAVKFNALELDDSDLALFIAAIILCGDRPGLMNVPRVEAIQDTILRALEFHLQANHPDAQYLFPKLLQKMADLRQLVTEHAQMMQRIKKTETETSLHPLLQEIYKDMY
Summary of the method: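 Beta-lactamase reporter read by fluorescence (LiveBLAzer B/G FRET, 2 h, room temperature). Test agents, in DMSO, incubated at 37 C with PPARd-bla HEK293H cells.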

[9] = qHTS assay to identify small molecule antagonists of the peroxisome proliferator-activated receptor delta (PPARd) signaling pathway - cell viability counter screen (AID 743213); note: nearly all actives have a fitted effect of over 50% in size; note: potency is the fitted concentration of half-maximal effect
Summary of the method: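 Same-well viability: cells pre-incubated 5 h, dosed with compound plus 300 nM L165041, kept 17 h at 37 C, FRET substrate 2 h RT, then CellTiter-Glo 30 min RT and luminescence.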

[10] = target: Bile acid receptor (Homo sapiens) (UniProt Q96RI1); experiment: qHTS assay to identify small molecule antagonists of the farnesoid-X-receptor (FXR) signaling pathway (AID 743217; active = well fitted inhibition curve with a large enough effect in the signal ratio in the repeat runs, not every such curve was filed as active; the % refers to the signal ratio; note: % is set by controls: 0 for no effect and ±100 for the full control effect)
Chain of Bile acid receptor (Homo sapiens) (Q96RI1 whole entry, looked up): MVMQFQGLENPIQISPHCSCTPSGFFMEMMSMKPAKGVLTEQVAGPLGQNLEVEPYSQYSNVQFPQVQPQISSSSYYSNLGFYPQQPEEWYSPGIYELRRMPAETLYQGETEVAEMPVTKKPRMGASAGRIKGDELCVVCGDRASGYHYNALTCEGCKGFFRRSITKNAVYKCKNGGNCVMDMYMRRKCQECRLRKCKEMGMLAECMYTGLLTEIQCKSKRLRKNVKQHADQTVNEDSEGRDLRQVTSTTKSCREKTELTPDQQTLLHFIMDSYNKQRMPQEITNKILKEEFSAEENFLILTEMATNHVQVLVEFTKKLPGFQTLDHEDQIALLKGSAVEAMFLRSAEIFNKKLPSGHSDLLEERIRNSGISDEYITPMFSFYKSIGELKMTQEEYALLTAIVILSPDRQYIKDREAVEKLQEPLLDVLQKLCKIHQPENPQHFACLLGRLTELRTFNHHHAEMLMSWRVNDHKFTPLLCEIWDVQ
Summary of the method: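 Read-out: beta-lactamase FRET fluorescence (LiveBLAzer B/G substrate, 2 h, room temperature) in GeneBLAzer FXR-UAS-bla HEK 293T cells. Compounds were co-dosed with 50 uM chenodeoxycholic acid (final) and incubated 16 h at 37 °C.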

[11] = qHTS assay to identify small molecule agonists of the farnesoid-X-receptor (FXR) signaling pathway - cell viability counter screen (AID 743218); note: nearly all actives have a fitted effect of over 45% in size; note: potency is the fitted concentration of half-maximal effect
Summary of the method: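 Luminescence from CellTiter-Glo, read after 30 min at RT, reports viability of GeneBLAzer FXR-UAS-bla HEK 293T cells treated 16 h with compounds in the wells used for the beta-lactamase reporter.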

[12] = target: Bile acid receptor (Homo sapiens) (UniProt Q96RI1); experiment: qHTS assay to identify small molecule agonists of the farnesoid-X-receptor (FXR) signaling pathway (AID 743220; active = well fitted activation curve with a large enough effect in the signal ratio in the repeat runs, not every such curve was filed as active; the % refers to the signal ratio; note: % is set by controls: 0 for no effect and ±100 for the full control effect)
Summary of the method: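 FXR-UAS-bla HEK 293T cells carrying a UAS-driven beta-lactamase reporter were plated for 5 h at 37C/5% CO2, then exposed to DMSO-dissolved Tox21 10K compounds for 16 h at 37C. A LiveBLAzer B/G FRET substrate was loaded for 2 h at room temperature before fluorescence reading.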

[13] = qHTS assay to identify small molecule antagonists of the farnesoid-X-receptor (FXR) signaling pathway - cell viability counter screen (AID 743221; active = well fitted cell-killing curve with a large enough effect in the repeat runs, not every such curve was filed as active; note: nearly all actives have a fitted effect of over 50% in size; note: potency is the fitted concentration of half-maximal effect)
Summary of the method: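 In GeneBLAzer FXR-UAS-bla HEK 293T cells stimulated with 50 uM chenodeoxycholic acid (final), compounds acted for 16 h at 37 C. Viability was assessed afterwards by CellTiter-Glo luminescence.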

[14] = qHTS assay to identify small molecule agonists of the vitamin D receptor (VDR) signaling pathway - cell viability counter screen (AID 743224); note: nearly all actives have a fitted effect of over 50% in size; note: potency is the fitted concentration of half-maximal effect
Summary of the method: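 Cytotoxicity counter screen: VDR-bla cells, 16 h compound exposure at 37C, 5% CO2; CellTiter-Glo luminescence, 30 min RT, same wells as bla read.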

[15] = qHTS assay to identify small molecule agonists of the retinoic acid receptor (RAR) signaling pathway (AID 1159553); note: % is set by controls: 0 for no effect and ±100 for the full control effect
Summary of the method: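 RARE-luc C3RL4 cells; overnight attachment 37 C/5% CO2; compound (DMSO) 6 hr; luciferase reagent, 30 min RT; luminescence read-out.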

[16] = qHTS assay to identify small molecule antagonists of the retinoic acid receptor (RAR) signaling pathway (AID 1159552; note: nearly all actives have a fitted effect of over 50% in size; note: potency is the fitted concentration of half-maximal effect)
Summary of the method: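 Readout: luciferase luminescence, 30 min post-reagent at RT. Setup: C3RL4 RARE reporter cells, compounds plus retinol 1 uM final, 6 hr incubation at 37 C and 5% CO2.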

[17] = target: Peroxisome proliferator-activated receptor delta (Homo sapiens) (UniProt Q03181); experiment: qHTS assay to identify small molecule antagonists of the peroxisome proliferator-activated receptor delta (PPARd) signaling pathway (AID 743215; active = well fitted inhibition curve with a large enough effect in the signal ratio in the repeat runs, not every such curve was filed as active; the % refers to the signal ratio;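 note: cells stimulated with agonist L165041 at 300 nM final during compound exposure; potency is the fitted concentration of half-maximal effect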)
Summary of the method: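 HEK293H GeneBLAzer PPARd UAS-bla reporter cells; cpd + L165041 300 nM final, 17 h 37 C; LiveBLAzer B/G FRET substrate 2 h RT; fluorescence intensity read-out. Antagonist mode.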

[18] = target: Vitamin D3 receptor (Homo sapiens) (UniProt P11473); experiment: qHTS assay to identify small molecule antagonists of the vitamin D receptor (VDR) signaling pathway (AID 743223; active = well fitted inhibition curve with a large enough effect in the signal ratio in the repeat runs, not every such curve was filed as active; the % refers to the signal ratio; note: potency is the fitted concentration of half-maximal effect)
Chain of Vitamin D3 receptor (Homo sapiens) (P11473 whole entry, looked up): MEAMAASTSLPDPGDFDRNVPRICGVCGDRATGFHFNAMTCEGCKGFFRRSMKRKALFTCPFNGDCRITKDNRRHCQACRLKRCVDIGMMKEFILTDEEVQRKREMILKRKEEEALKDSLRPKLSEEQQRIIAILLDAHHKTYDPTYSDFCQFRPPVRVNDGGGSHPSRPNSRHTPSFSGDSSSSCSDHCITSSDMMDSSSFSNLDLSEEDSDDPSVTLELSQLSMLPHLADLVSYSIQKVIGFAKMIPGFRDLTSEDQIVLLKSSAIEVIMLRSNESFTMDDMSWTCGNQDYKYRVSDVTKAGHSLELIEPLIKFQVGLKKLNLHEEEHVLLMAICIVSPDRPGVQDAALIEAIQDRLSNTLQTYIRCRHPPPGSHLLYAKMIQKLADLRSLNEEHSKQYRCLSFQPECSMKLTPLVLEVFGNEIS
Summary of the method: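 Agonist 1alpha,25-dihydroxyvitamin D3 (3 nM in well) was added with each compound to VDR-bla cells preincubated 4 h. Cells stood 16 h at 37C, then FRET substrate 2 h at room temperature; fluorescence intensity recorded.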

[19] = qHTS assay to identify small molecule antagonists of the vitamin D receptor (VDR) signaling pathway - cell viability counter screen (AID 743225)
Summary of the method: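 Luminescent cell viability (CellTiter-Glo) in VDR-bla HEK 293T cells after 16 h compound exposure at 37C in the presence of 3 nM final 1-alpha,25-dihydroxy vitamin D3.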

CCC(=O)OC/C=C(\C)CCC=C(C)C
inactive: Potency [1] | Potency [2] | Potency [3] | Potency [4] | Potency [5] | Potency [6]

CCCC(C)C=O (configuration not stated)
inactive: Potency [1] | Potency [2] | Potency [3] | Potency [4] | Potency [5] | Potency [6]

Oc1ccc(Cl)cc1C1CCCC1
active: Potency [4] 11 µM
inactive: Potency [7] | outcome [8] | Potency [9] | Potency [10] | Potency [11] | outcome [12] | Potency [13] | Potency [14] | Potency [1] | Potency [2] | Potency [6] | Potency [15]

CC/C=C(\C)C=O
inactive: Potency [1] | Potency [2] | Potency [3] | Potency [4] | Potency [5] | Potency [6]

CCCCNc1ccc(NCCCC)c2c1C(=O)c1ccccc1C2=O
inactive: activity, negative = cytotoxicity [1] -0.683% [at 19 µM] | activity change, negative = inhibition [2] -8.88% [at 19 µM] | activation [4] 10.8% [at 15.8 µM] | activity change, negative = cytotoxicity [5] 10.1% [at 15.8 µM] | activity change, negative = cytotoxicity [6] 0.361% [at 19 µM] | activity, negative = inhibition [16] -19% [at 19 µM]

C=Cc1ccc(O)c(OC)c1
inactive: Potency [1] | Potency [2] | Potency [4] | Potency [5] | Potency [6]

CCN(CC)c1ccc(C=O)cc1
inactive: Potency [1] | Potency [2] | Potency [3] | Potency [5] | Potency [6] | Potency [16]

C=C1CC[C@H]2O[C@]2(C)CC[C@@H]2[C@@H]1CC2(C)C
inactive: Potency [1] | Potency [2] | Potency [3] | Potency [4] | Potency [5] | Potency [6]

C=C(C)CCO
inactive: Potency [1] | Potency [2] | Potency [4] | Potency [5] | Potency [6]

C/C(=C\c1ccc(C(=O)O)cc1)c1ccc2c(c1)C(C)(C)CCC2(C)C
active: Potency [4] 0.952 µM
inactive: Potency [1] | Potency [2] | Potency [3] | Potency [5] | Potency [6]

N#Cc1nc(Cl)c(Cl)c(Cl)c1Cl
active: Potency [7] 7.76 µM | Potency [9] 15.5 µM | Potency [17] 7.76 µM | Potency [11] 13.8 µM | Potency [18] 6.92 µM | Potency [14] 11 µM | Potency [19] 19.5 µM | Potency [1] 1.93 µM | Potency [2] 2.73 µM | Potency [5] 15.5 µM

CN1CCN(c2ccccc2/C=C2\SCCN(c3ccc(Cl)c(Cl)c3)C2=O)CC1
active: Potency [7] 24.5 µM | Potency [9] 24.5 µM | Potency [17] 21.9 µM | Potency [11] 43.6 µM | Potency [13] 54.9 µM | Potency [14] 38.9 µM | Potency [19] 43.6 µM | Potency [1] 68.6 µM | Potency [2] 7.7 µM | Potency [5] 24.5 µM | Potency [16] 48.6 µM

CCCCCCCCSCc1cc(C)c(O)c(CSCCCCCCCC)c1
active: Potency [2] 61.1 µM
inactive: Potency [1] | Potency [6]

c1ccc2c(c1)-c1ccc3ccc4cccc5cc-2c1c3c45
inactive: Potency [1] | Potency [2] | Potency [6]
